This is an account of results in PubChem BioAssay (NCI).

Where “and” joins values, the source holds several entries; their conditions need not be identical. Identical values can stand only once. Compounds without any hit were thinned out: in the full panel of roughly 83,000, 20% have a hit.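 Assay: single dose, 48 h. Readout: percent growth (0 = no net growth; negative = cell death). Active: <10.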 Calls of active or inactive are those of the source.

Holding throughout (assay): NCI-60 one-dose screen, 48 h (100 = growth as untreated, 0 = no growth, -100 = all killed)
Holding throughout (conditions): 10 µM unless noted

The subject of test [1] is NCI-H23 lung.
The subject of test [2] is NCI-H226 lung.
Test [3] relates to NCI-H322M lung.
Test [4] deals with HOP-62 NSCLC.
The subject of test [5] is NCI-H460 lung.
The subject of test [6] is HOP-92 NSCLC.
For test [7], the system named is NCI-H522 lung.
For test [8], the system named is A549/ATCC NSCLC.
In test [9] the test system is 786-0 renal.
Test [10] concerns COLO 205 colon.

Consider `NC1=CC(=O)c2cccnc2C1=O`, for which the growth in test [1] was -33.1% (active); in test [2], 59.2% (inactive); in test [3] it was 71.1% (inactive); in [4], 14.6% (inactive); in test [5] it was -53.6% (active); in [6], -31.3% (active). The growth in [7] is -57.9% (active); in [8], 26.6% (inactive); in test [9] it was 26.5% (inactive); in test [10] it was 76.7% (inactive).

`CCOC(=O)n1cc(-c2nonc2-c2cn(C)c3ccc(OC)cc23)c2cc(F)ccc21`: the growth was 76.1% (inactive) in test [1]; 78.3% (inactive) in test [2]; 67.4% (inactive) in test [3]; 72.6% (inactive) in test [4]; 80.6% (inactive) in test [5]; 71.4% (inactive) in [6]. The growth in test [7] was 74.4% (inactive); in test [8] it was 56.5% (inactive); in test [9], 93.9% (inactive); in test [10] it was 90.9% (inactive).

On to `COc1ccc(-c2nnc3n(C)c(=O)c4ccccc4n23)cc1O`, for which the growth was 41.4% (inactive) in test [1]; 76.8% (inactive) in test [2]; 44.6% (inactive) in test [3]; 20.3% (inactive) in test [4]; 12% (inactive) in test [5]; 67.3% (inactive) in test [6]. The growth is 15.6% (inactive) in test [7], 16.5% (inactive) in test [8], 30.8% (inactive) in test [9] and 16.6% (inactive) in test [10].

Take `COc1ccc2c(c1)c(C(=O)c1nc(-c3cn(C)c4ccccc34)no1)cn2C`: the growth in [1] was 94.6% (inactive); in [2], 83% (inactive); in [3] it was 86.5% (inactive); in test [4] it was 92.5% (inactive); in [5], 101% (inactive); in test [6], 110% (inactive). For the same compound, the growth in test [7] was 69.6% (inactive); in test [8], 90.7% (inactive); in [9], 107% (inactive); in test [10], 97.7% (inactive).

On to `O=C1/C(=C/c2ccc(-c3cccc(C(F)(F)F)c3)o2)SC(=S)N1CCc1ccc(O)cc1`, for which the growth in test [1] is 85% (inactive); in test [2] it was 101% (inactive); in test [3], 90.3% (inactive); in [4] it was 88.9% (inactive); in [5], 72.4% (inactive); in test [6], 63.5% (inactive). Besides, the growth is 4% (active) in [7], 75% (inactive) in test [8], 17.9% (inactive) in [9] and -3.13% (active) in test [10].

On to `O=C(N/N=C/c1ccc(O)cc1O)c1cccc(Nc2ccnc(C(F)(F)F)c2)c1`, for which the growth in test [1] was 27.5% (inactive); in test [2], 40.5% (inactive); in test [3], 22.7% (inactive); in test [4], 14.3% (inactive); in test [5], 22.2% (inactive); in test [6], 44.1% (inactive). For the same compound, the growth in test [7] is 41.5% (inactive); in test [8], 55.9% (inactive); in test [9] it was 5.8% (active); in test [10], 43% (inactive).

Consider `O=c1c2c([nH]c3ccccc13)CCCC2`, for which the growth in test [1] is 100% (inactive) and 68.1% (inactive); in test [2], 100% (inactive); in [3] it was 113% (inactive) and 77.7% (inactive); in test [4] it was 98.5% (inactive) and 40.1% (inactive); in [5] it was 99.8% (inactive) and 22.8% (inactive); in test [6], 83.9% (inactive) and 52.4% (inactive). In addition, the growth is 92.4% (inactive) and 37.6% (inactive) in test [7]; 93.8% (inactive) and 56.3% (inactive) in [8]; 107% (inactive) and 74.3% (inactive) in test [9]; 94.5% (inactive) and 8.36% (active) in [10].

`CCOC(=O)c1c(-c2ccc(C)cc2)c(C#N)c(=O)n(-c2cccc(C(F)(F)F)c2)c1N`: the growth in [1] is 98.6% (inactive); in [2], 100% (inactive); in [3], 103% (inactive); in test [4], 99.8% (inactive); in test [5] it was 104% (inactive); in test [6], 90.9% (inactive). Besides, the growth in [7] is 94.6% (inactive); in test [8] it was 101% (inactive); in [9], 102% (inactive); in test [10] it was 106% (inactive).

Turning to `CCOC(=O)c1cnn(CC(O)CC)c1NC(=O)NCc1ccccc1C(F)(F)F` (stereo not given), the growth in test [1] was 92.7% (inactive); in test [2], 106% (inactive); in test [3] it was 94.5% (inactive); in test [4], 90.8% (inactive); in test [5], 110% (inactive); in [6], 93.9% (inactive). Besides, the growth in test [7] is 70.3% (inactive); in [8], 94.9% (inactive); in [9], 96% (inactive); in test [10], 114% (inactive).

Take `CCCNNC(=O)/C=C/c1ccc(CNCCc2c(C)[nH]c3ccccc23)cc1`: the growth in [1] was 38.6% [2.5 µM] (inactive); in test [2], 33.6% [2.5 µM] (inactive); in [3], 15.9% [2.5 µM] (inactive); in test [4], 3.81% [2.5 µM] (active); in test [5], 23.8% [2.5 µM] (inactive); in test [6] it was -5.2% [2.5 µM] (active). The growth was 19.7% [2.5 µM] (inactive) in test [7], 14% [2.5 µM] (inactive) in test [8], 22.8% [2.5 µM] (inactive) in test [9] and -55.7% [2.5 µM] (active) in [10].

For `CC/C=C\C/C=C\C[C@H](O)C/C=C1/C(=O)C=C[C@@H]1C/C=C\CCCC(=O)OC`, the growth in [1] is -19.9% (active); in test [2] it was -48.3% (active); in test [3] it was 10.6% (inactive); in [4], -30.3% (active); in test [5], -40% (active); in [6], -23% (active). In addition, the growth in [7] was -52.3% (active); in test [8], -23.7% (active); in test [9], -60.6% (active); in [10], -69.4% (active).

Turning to `Cc1ccc(C(=O)Nc2ccc(CN3CCN(C)CC3)c(C(F)(F)F)c2)cc1C#Cc1cnc(N)cc1C#N`, the growth in [1] is -40.7% (active); in test [2], 9.78% (active); in test [3], 12.4% (inactive); in [4], -69.7% (active); in test [5], -80.7% (active); in test [6], -39.8% (active). The growth in test [7] was -72.7% (active); in test [8], -84.7% (active); in test [9], -73.8% (active); in test [10], -64.9% (active).
